In test [1] the test system is CRL-7250. Briefly: Cytotoxic Profiling of Annotated Libraries Using Quantitative High-Throughput Screening (AID 1296008). For max response: % is set by controls: 0 for no effect and ±100 for the full control effect. Note: potency is the fitted concentration of half-maximal effect. The conditions noted are these: Five cell lines viability, CellTiter-Glo ATP luminescence, 48-72 h; max response: active compounds read low. Put shortly:
(§1)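 Compounds were pin-transferred onto cells and incubated 48 or 72 hr at 37 degree Celsius, 95% humidity. CellTiter-Glo was added, plates sat 10 min at room temperature, then ATP-coupled luminescence was imaged as the viability read-out.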

In test [2] the test system is HEK293. The description is as above. The conditions noted are these: Five cell lines viability, CellTiter-Glo ATP luminescence, 48-72 h; max response: active compounds read low. Put shortly:
as §1

Test [3] has as its system HaCat. The description is as above. The conditions noted are these: Five cell lines viability, CellTiter-Glo ATP luminescence, 48-72 h; max response: active compounds read low. Put shortly: as §1
For test [4], the system named is KB-3-1. Described as above. The conditions noted are these: Five cell lines viability, CellTiter-Glo ATP luminescence, 48-72 h; max response: active compounds read low. Put shortly: as §1
The subject of test [5] is NIH3T3. Described as above. Particulars: Five cell lines viability, CellTiter-Glo ATP luminescence, 48-72 h; max response: active compounds read low. Put shortly:
as §1

In test [6] the test system is CRL-7250. Kind of test: qHTS assay to identify novel small-molecules to repurpose for Merkel cell carcinoma treatment (AID 1296009). Particulars: MCC and control cell lines, CellTiter-Glo viability, 72 h; at 44.8 µM (top of the series) unless noted. In short, it runs like this:
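Luminescence from CellTiter-Glo, read 10 min after addition at room temperature, reported viability following a 72 hr, 37 degree celsius treatment with NPC or MIPE compounds in titration; values normalized to plate controls.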

The test system of test [7] is ICS. Briefly: qHTS profiling for inhibitors of Plasmodium falciparum proliferation (AID 504749). Note: potency is the fitted concentration of half-maximal effect. Particulars: P. falciparum in erythrocytes, SYBR Green DNA, 72 h; series mostly up to 28.7 µM. In short, it runs like this:
(§2)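 Fluorescence of SYBR Green-bound parasite DNA, read at 485/535 nm, served as the growth measure. Infected erythrocytes were cultured with compound 72 h; artemisinin (0.29 uM) and DMSO wells defined the normalization range.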

The test system of test [8] is JCK. The description is as above. The conditions noted are these: P. falciparum in erythrocytes, SYBR Green DNA, 72 h; series mostly up to 28.7 µM. In short, it runs like this:
as §2

For test [9], the system named is N140. Described as above. Particulars: P. falciparum in erythrocytes, SYBR Green DNA, 72 h; series mostly up to 28.7 µM. In short, it runs like this:
as §2

For test [10], the system named is P94_40. The test is described as above. Particulars: P. falciparum in erythrocytes, SYBR Green DNA, 72 h; series mostly up to 28.7 µM. In short, it runs like this:
as §2

Test [11] relates to PAD. The test is described as above. Particulars: P. falciparum in erythrocytes, SYBR Green DNA, 72 h; series mostly up to 28.7 µM. In short, it runs like this:
as §2

For test [12], the system named is PC15. The test is described as above. Particulars: P. falciparum in erythrocytes, SYBR Green DNA, 72 h; series mostly up to 28.7 µM. Put shortly:
as §2

In test [13] the test system is PC26. Described as above. Particulars: P. falciparum in erythrocytes, SYBR Green DNA, 72 h; series mostly up to 28.7 µM. In short, it runs like this: as §2
The test system of test [14] is PC49. The description is as above. The conditions noted are these: P. falciparum in erythrocytes, SYBR Green DNA, 72 h; series mostly up to 28.7 µM. In short, it runs like this: as §2
For test [15], the system named is SC27B. The description is as above. Particulars: P. falciparum in erythrocytes, SYBR Green DNA, 72 h; series mostly up to 28.7 µM. In short, it runs like this:
as §2

Test [16] has as its system TAB109. The test is described as above. Particulars: P. falciparum in erythrocytes, SYBR Green DNA, 72 h; series mostly up to 28.7 µM. In short, it runs like this:
as §2

Test [17] relates to TAB113. The description is as above. Particulars: P. falciparum in erythrocytes, SYBR Green DNA, 72 h; series mostly up to 28.7 µM. Put shortly:
as §2

The test system of test [18] is TAB165. Described as above. Particulars: P. falciparum in erythrocytes, SYBR Green DNA, 72 h; series mostly up to 28.7 µM. Put shortly: as §2
The subject of test [19] is P93_24. The test is described as above. Particulars: P. falciparum in erythrocytes, SYBR Green DNA, 72 h; series mostly up to 28.7 µM. Put shortly: as §2
Test [20] deals with W2. The description is as above. The conditions noted are these: P. falciparum in erythrocytes, SYBR Green DNA, 72 h; series mostly up to 28.7 µM. In short, it runs like this:
as §2

9 compounds from PubChem BioAssay (NCATS) can be followed below.

“And” between values parts separate entries of the source, which are not always exact repeats. Identical values can stand only once. Records with an inconclusive call do not appear. A number with no mark means an inactive call. The source made the active and inactive calls. Calls come from the whole dose curve; as a rule, active = well fitted inhibition curve with a large enough effect; inconclusive = small, poorly fitted or top-dose-only effect; inactive = flat fitted curve, though single readings scatter.
Note: nearly all actives have a fitted effect of over 60% in size.

In the case of `C[C@@H]1C[C@@H]([C@H](O)CC2CC(=O)NC(=O)C2)C(=O)[C@@H](C)C1`, the Potency in test [1] was 1.33 µM (active) and 833 nM (active); in test [2], 469 nM (active); in test [3] it was 2350 nM (active); in [4], 3.66 µM (active) and 1.48 µM (active); in test [5], 473 nM (active) and 235 nM (active).
On to `CCOC(=O)c1cncn1C(C)c1ccccc1` (configuration not stated), for which the max response in [1] is 3.39%; in test [3], -5.29%; in test [4], 0.49% and 0.484%; in test [5], 1.83% and -0.636%. Further, the outcome in test [1], in [3] and in [6] was inactive.
As to `COc1ccc2[nH]cc(CCN(C(C)C)C(C)C)c2c1`, the max response in test [1] was -1.26%; in test [2] it was -7.74%; in test [3] it was 1.43%; in [4], -17%; in test [5] it was 1.94%.
On to `CCC1(c2ccccc2)CCC(=O)NC1=O` (configuration not stated), for which the Potency in [7] was 11200 nM (active). The Potency entry in test [8], in test [9], in test [10], in test [11], in [12] and in test [13] was “inactive” throughout. Besides, the Potency entry in test [14], in test [15], in test [16], in test [17] and in test [18] was “inactive” in each case. Further, the compound was classed as inactive in [1] and in test [6]. Besides, the max response in [2] is -5.95%; in test [3], -1.76%; in test [4], -6.95%; in test [5], 4.7%.
As for `O=C(O)CCCCCCNC1c2ccccc2CCc2ccccc21`, the max response in test [1] is -2%; in test [2] it was 2.21%; in test [3], 0.465%; in [4], 7.47%; in test [5], 1.62%.
With `C[C@@H]1CN(C2CCC(C#N)(c3ccc(F)cc3)CC2)CC[C@]1(C(=O)O)c1ccccc1` (some centres not stated), the outcome in [1], in [5] and in test [6] was inactive. The max response is -6.67% in test [2], 3.21% in test [3] and -4.01% in test [4].
`CN(C)C(=O)Oc1cc(OC(=O)N(C)C)cc(C(O)CNC(C)(C)C)c1` (configuration not stated): the max response in test [1] was -6.2%; in [2], -17.2%; in test [4] it was -2.49%; in test [5], -1.01%. In addition, the outcome in [3] was inactive.
For the compound `COc1cc(N)c(Cl)cc1C(=O)NC1CN2CCC1CC2` (configuration not stated), the max response in [1] was -0.63%; in test [2], -0.75%; in [3], -3.99%; in test [4] it was 8.72%. Besides, the compound was classed as inactive in test [5].
Regarding `COC(=O)C1=CCCN(C)C1`, the Potency entry in test [7], in [8], in test [9], in test [19], in test [10] and in [11] was “inactive” each time. Also, the Potency entry in test [12], in test [13], in [14], in test [15], in [16] and in test [17] was “inactive” in each case. Moreover, the Potency entry in [18] and in [20] was “inactive” each time. In addition, the max response was -3.77% in test [1]; -4.46% in [3]; 6.89% and 12.1% in test [4]. For the same compound, the compound was called inactive in test [1], in [3], in [5] and in test [6].
